The full list was thinned out, with hits kept by preference.
KDM5B inhibitor = blocks human KDM5B histone demethylase activity; Potency, µM (doses to about 57.7 µM), most hits filed as inhibitors; AID 1347165; actives 2.6% (n = 220,000); Q9UGL1; KDM5B demethylase, FDH-coupled NADH fluorescence (FDH is formaldehyde dehydrogenase); active = well fitted inhibition curve with a large enough effect; also: 0% is about no effect; nearly all actives have a fitted effect of over 70% in size
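Coupled FDH/NAD⁺ fluorescence readout. KDM5BΔAP 200 nM final; compound titration, 10 min RT preincubation; substrate mix 12.5 µM H3K4me3, 25 µM 2-OG, 50 µM Fe(II), 100 µM ascorbate, 0.25 mM NAD⁺, 0.25 U/mL FDH; ΔRFU over 30 min.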
Starred values were filed as active, the others as inactive; i = inactive; + = active, no number. Potency is read from the fitted curve at half-maximal effect.

SMILES	KDM5B inhibitor
COc1ccccc1Cn1ccn2nc3c(c2c1=O)CCCC3	i
COc1ccccc1C(=O)N1CCCN(c2nnc3cccc(C)n23)CC1	25µM*
CCOC(=O)C1=C(CNCc2ccccc2)NC(=O)NC1c1ccccc1 (stereo not given)	i
Cc1cc(C)c(NC(=O)CCNC(=O)Cc2ccccc2)c(C)c1	i
Cc1noc(-c2ccn3c(CNC(=O)c4ccc(Cl)cc4)nnc3c2)n1	i
COC(=O)C1=CN(CC(=O)Nc2ccc(C)cc2Cl)S(=O)(=O)N=C1C	i
Cc1ccc(Cl)cc1N1CCN(C(=O)CCS(=O)(=O)c2cccc3nsnc23)CC1	i
CO[C@@H]1COCC[C@H]1NC1CCN(c2ncc3ccc(F)cc3n2)CC1	28µM*
Cc1nc2c(sc3cccc(F)c32)c(=O)n1CC(=O)Nc1ccccc1C(F)(F)F	i
CCc1cccc(C)c1NC(=O)CSc1nc2ccncc2[nH]1	i
CC(C)NC(=O)c1nc(-c2ccccc2)c2ccccn12	i
CC(C)C(=O)N1CCC(Oc2cccc(F)c2)C1 (stereo not given)	i
Cc1cnc(NC(=O)Cc2ccc(OCc3c(C)noc3C)cc2)s1	i
CC(=O)N1CCC(C(=O)NCc2ncc(-c3ccccc3)o2)CC1	i
CNC(=O)c1ccc(NC(=O)c2ccc3c(c2)NC(=O)CS3)cc1	i
Cc1cc(=O)n(CC(=O)Nc2cccc(C#N)c2)c(-c2ccc(F)cc2)n1	i
CCCN1C(=O)Cc2ccccc2C1C(=O)NCc1ccc(F)cc1F (stereo not given)	i
Cc1ccsc1C(=O)NNC(=S)NC(C)C	i
Cc1ccc(C2=NC3(CCN(C(=O)c4ccc5c(c4)OCO5)CC3)ON2)cc1	i
COc1ccccc1C(=O)Nc1ccccc1OCC1CCCO1 (stereo not given)	i
COc1ccc(-c2nc3cc(C)ccc3cc2CN2CCN(C(C)=O)CC2)cc1	i
N#Cc1cccnc1N1CCC(NC(=O)c2ccc3nccn3c2)CC1	i
Cc1nccn1CCNC(=O)c1ccc(CC2CCN(S(C)(=O)=O)CC2)cc1	i
Cc1ccc(-c2nocc2CCC(=O)N2CCC(Cc3ccccc3)CC2)cc1	i
CC(C)CNC(=O)N1CCC(c2noc(-c3ccccc3)n2)C1 (stereo not given)	i
SMILES	KDM5B inhibitor
COc1ccc(C)cc1CC(=O)NCc1nnc2ccccn12	i
CC(C)C(=O)N1CCCC(CN2CCN(c3ccccn3)CC2)C1 (stereo not given)	i
COc1cccc(C(C)N(C)Cc2nc(COc3ccccc3)no2)c1 (stereo not given)	i
COc1ccc(-c2nc(Cn3c(-c4cccc(Cl)c4)nc(C)c(CCO)c3=O)c(C)o2)cc1	28µM*
CC(C)CNC(=O)N1CCOc2ccc(CN3CCOCC3)cc2C1	i
CCCN1CCCCC12Cc1ccccc1CN(C(=O)CCC(=O)O)C2 (stereo not given)	i
Cc1ccc(-c2cnc(CCC(=O)Nc3ccn(C)n3)o2)cc1C	i
CCOC(=O)CCNC(=O)N1CCC(Oc2ncccc2C(=O)N2CCOCC2)C1 (stereo not given)	i
CN(C)c1cccc(C(=O)N2CCC3(CC2)N=C(c2ccccc2)NO3)c1	i
COc1cccc(-c2cc3c(=O)n(CCNC(=O)c4cccc(Cl)c4)ccn3n2)c1	i
CCN(CC)Cc1ccccc1CNC(=O)c1cc2cccc(OC)c2oc1=O	i
COc1ccc2[nH]c3c(c2c1)CCN(C)C31CCN(C(=O)c2cccnc2)CC1	i
CC(C)NC(=O)c1nc(-c2ccc(Cl)nc2)c2cnccn12	+
COc1ccc(-c2cc(C(=O)NC3CC3)c3c(C4CCNC4)nn(C)c3n2)cc1 (stereo not given)	79µM*
Cc1ccc(C2CC(=O)Nc3c2c(C)nn3-c2ccc3nncn3n2)cc1C (stereo not given)	i
O=C(c1ccn2nccc2c1)N1CCOCC1	32µM*
Cc1cc(C)c2oc(=O)cc(CN3CCN(CCc4ccccn4)CC3)c2c1	i
Cc1ccc(Cl)cc1-n1nc(-c2c(C)nc3scc(CC(=O)N4CCOCC4)n3c2=O)cc1C	28µM*
CN1C(=O)C2(CCN(C(=O)CCC3CCCCC3)CC2)c2ccccc21	i
Cn1cc(-c2nc(N3CCOCC3)cc3c2CN(CC2CC2)C3=O)cn1	i
Cc1cc2c(-c3ccc(CO)cc3)nc(-c3c(C)noc3C)cc2[nH]1	i
CCN1C(=O)CCN(C(=O)Nc2ccc(C)c(C)c2)CC12CCOCC2	i
COCCNC(=O)c1nc2nc(-c3ccccc3)c(Cl)cc2n1C	40µM*
Cc1ccc(-c2cccc(CN)c2)cc1Cl	i
COc1cc(C(=O)NCc2n[nH]c(=O)c3ccccc23)cc(OC)c1OC	i
SMILES	KDM5B inhibitor
COCc1ccc2c(c1)c(OC(C)(C)C(=O)NCCCn1ccnc1)nn2CCC(C)C	35µM*
COc1ccc(C2Cn3nnc(C(=O)N4CCN(C(=O)c5cc(C)ccc5C)CC4)c3CO2)cc1 (stereo not given)	i
CCn1c(CCC(=O)Nc2ccccc2Cl)nnc1SCc1nc2ccccc2c(=O)[nH]1	i
O=C(Nc1ccc2n(c1=O)C[C@H]1C[C@@H]2CN(C(=O)c2ccc(-c3ccccc3)cc2)C1)c1ccco1	i
CC1(COc2cccnc2)COc2ccc(C(=O)NCc3ccc4c(c3)OCO4)cc2N1 (stereo not given)	16µM*
Cn1cc(-c2ccnc(N3CCOCC3)c2)c2nc(COc3ccc(Cl)cc3)cn2c1=O	i
CCc1noc(-c2cccn3c(CNC(=O)c4cccnc4)nnc23)n1	32µM*
CO[C@H]1C[C@@H](O)C12CCN(C(=O)Cn1cc(C)c(=O)[nH]c1=O)CC2	i
CC(=O)N1CCCN(C(=O)CC(c2cccc(O)c2)c2cccc(Cl)c2)CC1 (stereo not given)	i
Cc1ccc(-n2nc(C)c([C@@H]3C=C[C@@H](NC(=O)CC(C)(C)CC(=O)O)C3)c2C)cc1Cl	i
CCn1cnc2c1c(=O)n(CC(=O)OCCOc1ccccc1)c(=O)n2Cc1ccccc1	i
Cc1ccc(C)c(OC(=O)c2ccc(CSc3ccc(Cl)cc3)cc2)c1C	i
Cc1cc(C2CCC2)nc(N2C[C@@H](C)[C@@](C)(O)C2)n1	28µM*
CN(C)CCNC(=O)c1cc(-c2ccc(F)cc2)cc2ncn(C)c12	28µM*
Cc1nc2ccc(Cl)cc2cc1C(=O)N1CCN(CC(=O)N2CCCCC2C)CC1 (stereo not given)	i
CCC(C)NC(=O)Cn1c(-c2ccc(F)cc2)nc(C)cc1=O (stereo not given)	i
O=C(NCCc1ccccn1)C1CCC(=O)N(C2CCCCCC2)C1 (stereo not given)	i
COc1ccc(C(=O)/C=C/c2ccccc2F)c(OC(=O)c2ccccc2C)c1	i
CC(=O)Nc1ccccc1OCc1cc(C)cc(C)c1	i
Oc1cc(C2CCCCC2)cc(C2CCCCC2)c1	i
CCOC(=O)c1[nH]c2ccc(OC)cc2c1NC(=S)N1CCN(c2ccccn2)CC1	i
O=C(c1cn2cc(-c3cccs3)n(CC3CC3)c(=O)c2n1)N1CCCC1	i
Cc1ccc(S(=O)(=O)N2C[C@@H](F)C[C@H]2C(=O)N2CCc3ccccc3C2)cc1Cl	i
Cc1cn2nc(C(=O)NC3CCCCCC3)cc2c(N2CCCC2)n1	6.3µM*

Screens as filed in PubChem BioAssay.
